In PubChem BioAssay AID1159580 (chemical genetic matrix, 2015):
Several values for one entry are separate records, joined by “and”; a condition that tells them apart may be missing. Equal values may be shown once. Screen size: about 5,500 compounds; about 2,000 (36%) were called active. About 18% were inconclusive and are not listed. Cut-off read from the data, not from the text of the source: active = normalized growth mostly below about 0.91 (no sharp cut-off); inconclusive = no clear call, values can overlap the other calls; inactive = mostly above about 0.92. Some of the results follow.

Experiment: chemical genetic growth profiling, strain panel (AID 1159580);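 note: tested at 20 µM; growth read once vehicle control cultures reached saturation at 30 °C; 1 = growth at the plate median or of vehicle wells; lower values mean less growth of the strain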
Details: S. cerevisiae deletion strains, growth OD

Measured: normalized growth

O=C(O)C1=C[C@@H](O)[C@@H](O)[C@H](O)C1
inactive: locus YAL013W, strain DEP1, hits give low values 1.02 | locus YAL021C, strain ccr4, hits give low values 1 | locus YAL026C, strain drs2, hits give low values 0.978 | locus YAL030W, strain snc1, hits give low values 0.969 | locus YBL061C, strain skt5, hits give low values 0.974 | locus YBR009C, strain hhf1, hits give low values 0.988 | locus YBR021W, strain FUR4, hits give low values 1.02 | locus YBR023C, strain chs3, hits give low values 0.988 | locus YBR171W, strain sec66, hits give low values 0.985 | locus YBR229C, strain ROT2, hits give low values 1.01 | locus YBR231C, strain swc5, hits give low values 0.98 | locus YBR279W, strain paf1, hits give low values 0.977 | locus YCL011C, strain gbp2, hits give low values 0.99 | locus YCL016C, strain dcc1, hits give low values 0.987 | locus YCL029C, strain bik1, hits give low values 1.01 | locus YCL061C, strain MRC1, hits give low values 0.989 | locus YCL069W, strain vba3, hits give low values 0.977 | locus YCR088W, strain abp1, hits give low values 0.974 | locus YDL005C, strain med2, hits give low values 0.976 | locus YDL035C, strain GPR1, hits give low values 1.04 | locus YDL040C, strain nat1, hits give low values 0.987 | locus YDL074C, strain BRE1, hits give low values 1.07 | locus YDL101C, strain DUN1, hits give low values 1.03 | locus YDL134C, strain PPH21, hits give low values 0.999 | locus YDL185W, strain tfp1, hits give low values 1.01 | locus YDL192W, strain arf1, hits give low values 1.02 | locus YDR001C, strain nth1, hits give low values 0.975 | locus YDR069C, strain doa4, hits give low values 0.97 | locus YDR101C, strain arx1, hits give low values 1.04 | locus YDR137W, strain rgp1, hits give low values 0.977 | locus YDR150W, strain NUM1, hits give low values 1.02 | locus YDR159W, strain sac3, hits give low values 0.979 | locus YDR162C, strain NBP2, hits give low values 1.01 | locus YDR195W, strain ref2 0.946 | locus YDR297W, strain sur2, hits give low values 0.963 | locus YDR318W, strain mcm21, hits give low values 0.999 | locus YDR334W, strain swr1, hits give low values 0.966 | locus YDR335W, strain msn5, hits give low values 0.976 | locus YDR388W, hits give low values 1.01 | locus YDR392W, strain spt3, hits give low values 1.04 | locus YDR502C, strain sam2, hits give low values 1.01 | locus YEL003W, strain gim4, hits give low values 0.979 | locus YEL037C, strain rad23, hits give low values 0.971 | locus YEL061C, strain CIN8 (second series), hits give low values 0.973 | locus YEL061C, strain CIN8, hits give low values 1.01 | locus YER015W, strain faa2, hits give low values 0.988 | locus YER016W, strain bim1, hits give low values 0.977 | locus YER110C, hits give low values 1.01 | locus YER111C, strain swi4, hits give low values 0.967 | locus YER155C, strain BEM2 (second series), hits give low values 0.958 | locus YER155C, strain BEM2, hits give low values 1.01 | locus YER167W, strain BCK2, hits give low values 1.01 | locus YFR010W, strain ubp6, hits give low values 0.964 | locus YGL078C, strain dbp3, hits give low values 1.01 | locus YGL086W, strain mad1, hits give low values 1.07 | locus YGL167C, strain pmr1, hits give low values 0.977 | locus YGL173C, strain kem1, hits give low values 0.974 | locus YGL227W, strain vid30, hits give low values 0.986 | locus YGL240W, strain doc1, hits give low values 0.988 | locus YGL248W, strain PDE1, hits give low values 1.03 | locus YGL253W, strain hxk2, hits give low values 0.984 | locus YGR135W, strain pre9, hits give low values 1.02 | locus YGR252W, strain gcn5, hits give low values 0.931 | locus YHR013C, strain ard1, hits give low values 0.949 | locus YHR027C, strain rpn1, hits give low values 0.968 | locus YHR030C, strain SLT2, hits give low values 1.01 and 0.984 | locus YHR079C, strain IRE1 (second series), hits give low values 1.01 | locus YHR079C, strain IRE1, hits give low values 0.972 | locus YHR094C, strain hxt1, hits give low values 0.993 | locus YHR129C, strain ARP1, hits give low values 1.02 | locus YHR142W, strain chs7, hits give low values 0.995 | locus YHR200W, strain rpn10, hits give low values 0.996 | locus YIL066C, strain RNR3, hits give low values 1.02 | locus YIL073C, strain SPO22, hits give low values 1.08 | locus YIL125W, strain kgd1, hits give low values 1.03 | locus YIR030C, strain dcg1, hits give low values 0.999 | locus YJL092W, strain hpr5, hits give low values 0.976 | locus YJL095W, strain BCK1 (second series), hits give low values 0.978 | locus YJL095W, strain BCK1, hits give low values 1.04 and 0.998 | locus YJL115W, strain asf1, hits give low values 0.952 | locus YJL129C, strain trk1, hits give low values 0.981 | locus YJL134W, strain LCB3, hits give low values 1.01 | locus YJL154C, strain vps35, hits give low values 0.983 | locus YJL164C, strain tpk1, hits give low values 0.981 | locus YJL166W, strain qcr8, hits give low values 0.974 | locus YJL168C, strain set2, hits give low values 1.01 | locus YJL187C, strain SWE1 (second series), hits give low values 1.04 | locus YJL187C, strain SWE1, hits give low values 0.976
